# Measured values reported in ChEMBL document CHEMBL1961873, “Compounds: GSK PKIS; Assays: Nanosyn kinase panel” (2012).
# Columns and labels:
# [1] = molecular target: T1, Serine/threonine-protein kinase DCLK2 (Homo sapiens) (UniProt Q8N568); conditions: at 0.1 µM
# T1 sequence (whole entry): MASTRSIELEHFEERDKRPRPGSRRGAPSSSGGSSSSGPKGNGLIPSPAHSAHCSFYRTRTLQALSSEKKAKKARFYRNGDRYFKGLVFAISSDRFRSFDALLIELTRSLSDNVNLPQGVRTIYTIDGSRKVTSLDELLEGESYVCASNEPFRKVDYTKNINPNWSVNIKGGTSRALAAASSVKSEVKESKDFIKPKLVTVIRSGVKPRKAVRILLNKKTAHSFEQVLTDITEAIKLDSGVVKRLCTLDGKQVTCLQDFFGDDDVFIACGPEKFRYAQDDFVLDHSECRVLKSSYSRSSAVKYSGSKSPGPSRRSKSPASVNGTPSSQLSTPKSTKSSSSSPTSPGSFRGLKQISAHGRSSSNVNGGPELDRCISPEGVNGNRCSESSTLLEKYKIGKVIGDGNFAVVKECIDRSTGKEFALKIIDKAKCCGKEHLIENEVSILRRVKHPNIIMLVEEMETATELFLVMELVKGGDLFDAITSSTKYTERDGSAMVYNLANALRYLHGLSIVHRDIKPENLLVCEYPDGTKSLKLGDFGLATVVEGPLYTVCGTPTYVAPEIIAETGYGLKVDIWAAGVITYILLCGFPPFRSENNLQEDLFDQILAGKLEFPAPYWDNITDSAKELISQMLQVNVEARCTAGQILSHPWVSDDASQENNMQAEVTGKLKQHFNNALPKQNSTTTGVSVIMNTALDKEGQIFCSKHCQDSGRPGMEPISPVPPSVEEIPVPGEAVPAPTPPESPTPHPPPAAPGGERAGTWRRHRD
# [2] = molecular target: T1, Serine/threonine-protein kinase DCLK2 (Homo sapiens); conditions: at 1 µM
# [3] = molecular target: MAP kinase-activated protein kinase 2 (Homo sapiens) (UniProt P49137); conditions: at 0.1 µM
# [4] = molecular target: MAP kinase-activated protein kinase 2 (Homo sapiens) (UniProt P49137); conditions: at 1 µM
# [5] = molecular target: MAP kinase-activated protein kinase 3 (Homo sapiens) (UniProt Q16644); conditions: at 0.1 µM
# [6] = molecular target: MAP kinase-activated protein kinase 3 (Homo sapiens) (UniProt Q16644); conditions: at 1 µM
# [7] = molecular target: Serine/threonine-protein kinase MARK1 (Homo sapiens) (UniProt Q9P0L2); conditions: at 0.1 µM
# [8] = molecular target: Serine/threonine-protein kinase MARK1 (Homo sapiens) (UniProt Q9P0L2); conditions: at 1 µM
# [9] = molecular target: MAP/microtubule affinity-regulating kinase 3 (Homo sapiens) (UniProt P27448); conditions: at 0.1 µM
# [10] = molecular target: MAP/microtubule affinity-regulating kinase 3 (Homo sapiens) (UniProt P27448); conditions: at 1 µM
# [11] = molecular target: T2, MAP/microtubule affinity-regulating kinase 4 (Homo sapiens) (UniProt Q96L34); conditions: at 0.1 µM
# T2 sequence (whole entry): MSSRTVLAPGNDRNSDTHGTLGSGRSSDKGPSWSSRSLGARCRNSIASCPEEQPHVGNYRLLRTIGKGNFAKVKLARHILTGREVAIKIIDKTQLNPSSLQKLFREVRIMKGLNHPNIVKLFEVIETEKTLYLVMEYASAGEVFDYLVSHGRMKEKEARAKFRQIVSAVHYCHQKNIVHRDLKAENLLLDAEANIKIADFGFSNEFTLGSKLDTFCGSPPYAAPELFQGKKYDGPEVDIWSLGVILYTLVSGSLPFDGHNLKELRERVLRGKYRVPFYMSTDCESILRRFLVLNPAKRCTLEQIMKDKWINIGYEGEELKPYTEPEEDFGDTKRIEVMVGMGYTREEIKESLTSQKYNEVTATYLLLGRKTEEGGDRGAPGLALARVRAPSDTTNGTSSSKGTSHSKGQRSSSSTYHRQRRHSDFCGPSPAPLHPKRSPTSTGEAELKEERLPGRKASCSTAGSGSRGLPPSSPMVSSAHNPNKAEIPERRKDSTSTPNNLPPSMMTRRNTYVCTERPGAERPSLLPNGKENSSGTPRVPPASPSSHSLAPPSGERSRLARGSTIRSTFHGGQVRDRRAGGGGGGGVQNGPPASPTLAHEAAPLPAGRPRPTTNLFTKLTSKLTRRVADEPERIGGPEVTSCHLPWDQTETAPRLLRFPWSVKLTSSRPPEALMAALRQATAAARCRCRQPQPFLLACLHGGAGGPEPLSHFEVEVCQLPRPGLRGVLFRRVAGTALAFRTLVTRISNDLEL
# [12] = molecular target: T2, MAP/microtubule affinity-regulating kinase 4 (Homo sapiens); conditions: at 1 µM
# [13] = molecular target: Maternal embryonic leucine zipper kinase (Homo sapiens) (UniProt Q14680); conditions: at 0.1 µM
# [14] = molecular target: Maternal embryonic leucine zipper kinase (Homo sapiens) (UniProt Q14680); conditions: at 1 µM
# [15] = molecular target: MAP kinase-interacting serine/threonine-protein kinase 1 (Homo sapiens) (UniProt Q9BUB5); conditions: at 0.1 µM
# [16] = molecular target: MAP kinase-interacting serine/threonine-protein kinase 1 (Homo sapiens) (UniProt Q9BUB5); conditions: at 1 µM
# [17] = molecular target: MAP kinase-interacting serine/threonine-protein kinase 2 (Homo sapiens) (UniProt Q9HBH9); conditions: at 0.1 µM
# [18] = molecular target: MAP kinase-interacting serine/threonine-protein kinase 2 (Homo sapiens) (UniProt Q9HBH9); conditions: at 1 µM
# [19] = molecular target: Serine/threonine-protein kinase MARK2 (Homo sapiens) (UniProt Q7KZI7); conditions: at 0.1 µM;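 also: mean percent inhibition of PAR-1Balpha kinase activity, reported from the GSK PKIS screen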
# [20] = molecular target: Death-associated protein kinase 1 (Homo sapiens) (UniProt P53355); conditions: at 1 µM;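 also: each value is a mean inhibition figure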
# Death-associated protein kinase 1 (Homo sapiens), sequence (P53355 whole entry, looked up): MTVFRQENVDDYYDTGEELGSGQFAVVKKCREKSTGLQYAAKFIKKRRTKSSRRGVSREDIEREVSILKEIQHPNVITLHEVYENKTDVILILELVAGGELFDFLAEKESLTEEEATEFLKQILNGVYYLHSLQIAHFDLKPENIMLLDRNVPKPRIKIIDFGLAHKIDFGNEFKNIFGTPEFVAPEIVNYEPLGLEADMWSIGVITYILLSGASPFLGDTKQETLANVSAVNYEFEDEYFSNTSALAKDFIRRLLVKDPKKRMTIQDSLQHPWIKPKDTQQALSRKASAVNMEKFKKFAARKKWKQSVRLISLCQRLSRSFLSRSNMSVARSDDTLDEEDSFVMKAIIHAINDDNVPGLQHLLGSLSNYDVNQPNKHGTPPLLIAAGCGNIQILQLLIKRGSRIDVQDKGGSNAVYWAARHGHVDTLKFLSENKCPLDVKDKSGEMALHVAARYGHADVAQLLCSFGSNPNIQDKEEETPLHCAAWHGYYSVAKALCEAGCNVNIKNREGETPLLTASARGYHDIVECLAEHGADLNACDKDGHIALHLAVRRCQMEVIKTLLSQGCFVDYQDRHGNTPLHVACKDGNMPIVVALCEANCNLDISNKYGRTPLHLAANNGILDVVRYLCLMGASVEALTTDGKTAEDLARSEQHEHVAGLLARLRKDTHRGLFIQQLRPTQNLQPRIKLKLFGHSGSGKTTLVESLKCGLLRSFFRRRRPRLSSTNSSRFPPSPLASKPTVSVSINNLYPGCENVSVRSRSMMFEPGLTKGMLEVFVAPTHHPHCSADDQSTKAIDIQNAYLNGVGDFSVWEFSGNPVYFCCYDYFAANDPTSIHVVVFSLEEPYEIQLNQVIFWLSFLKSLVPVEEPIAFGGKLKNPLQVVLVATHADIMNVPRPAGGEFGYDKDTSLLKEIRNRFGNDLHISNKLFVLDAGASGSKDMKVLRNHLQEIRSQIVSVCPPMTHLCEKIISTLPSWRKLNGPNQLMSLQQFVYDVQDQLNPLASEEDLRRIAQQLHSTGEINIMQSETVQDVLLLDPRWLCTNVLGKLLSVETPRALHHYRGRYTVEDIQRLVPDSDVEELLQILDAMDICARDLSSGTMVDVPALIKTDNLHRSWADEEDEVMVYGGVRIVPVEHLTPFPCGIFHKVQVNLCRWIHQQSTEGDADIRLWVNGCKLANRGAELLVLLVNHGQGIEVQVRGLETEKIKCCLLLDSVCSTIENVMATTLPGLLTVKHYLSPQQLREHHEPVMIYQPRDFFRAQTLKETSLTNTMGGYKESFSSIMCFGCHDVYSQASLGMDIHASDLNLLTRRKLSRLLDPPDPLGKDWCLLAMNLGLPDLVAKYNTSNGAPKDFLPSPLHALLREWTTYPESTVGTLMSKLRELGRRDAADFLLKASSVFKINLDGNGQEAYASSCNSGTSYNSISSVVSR
# MAP kinase-activated protein kinase 3 (Homo sapiens), sequence (Q16644 whole entry, looked up): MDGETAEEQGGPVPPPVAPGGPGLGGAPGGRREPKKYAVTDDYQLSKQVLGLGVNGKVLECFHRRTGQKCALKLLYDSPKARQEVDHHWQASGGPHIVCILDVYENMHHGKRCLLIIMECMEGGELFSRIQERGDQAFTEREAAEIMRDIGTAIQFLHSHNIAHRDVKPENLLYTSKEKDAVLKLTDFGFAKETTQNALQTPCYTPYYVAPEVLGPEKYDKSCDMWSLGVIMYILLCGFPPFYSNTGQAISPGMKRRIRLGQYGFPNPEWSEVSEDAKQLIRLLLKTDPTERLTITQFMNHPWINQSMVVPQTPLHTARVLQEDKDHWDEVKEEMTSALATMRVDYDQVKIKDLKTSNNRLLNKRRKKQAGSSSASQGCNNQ
# Serine/threonine-protein kinase MARK1 (Homo sapiens), sequence (Q9P0L2 whole entry, looked up): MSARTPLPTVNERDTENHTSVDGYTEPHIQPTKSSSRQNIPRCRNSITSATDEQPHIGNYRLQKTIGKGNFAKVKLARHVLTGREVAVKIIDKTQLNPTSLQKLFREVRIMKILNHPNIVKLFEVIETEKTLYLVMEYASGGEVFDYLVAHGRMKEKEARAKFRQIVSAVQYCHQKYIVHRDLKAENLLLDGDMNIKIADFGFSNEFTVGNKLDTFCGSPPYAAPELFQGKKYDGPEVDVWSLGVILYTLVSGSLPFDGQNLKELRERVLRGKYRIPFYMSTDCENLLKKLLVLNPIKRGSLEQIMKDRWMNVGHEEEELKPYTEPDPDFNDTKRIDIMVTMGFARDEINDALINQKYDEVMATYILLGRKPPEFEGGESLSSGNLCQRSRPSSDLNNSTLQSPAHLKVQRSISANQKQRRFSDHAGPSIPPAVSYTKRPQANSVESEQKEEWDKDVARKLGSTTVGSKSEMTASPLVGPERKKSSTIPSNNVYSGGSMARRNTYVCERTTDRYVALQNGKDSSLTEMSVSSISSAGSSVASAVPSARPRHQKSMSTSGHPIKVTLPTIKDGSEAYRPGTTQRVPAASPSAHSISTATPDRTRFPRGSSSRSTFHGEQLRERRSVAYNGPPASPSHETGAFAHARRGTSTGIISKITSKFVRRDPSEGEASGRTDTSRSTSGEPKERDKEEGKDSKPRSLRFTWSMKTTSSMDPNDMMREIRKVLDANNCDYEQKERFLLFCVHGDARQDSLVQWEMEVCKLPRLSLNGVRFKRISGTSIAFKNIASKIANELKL
# Maternal embryonic leucine zipper kinase (Homo sapiens), sequence (Q14680 whole entry, looked up): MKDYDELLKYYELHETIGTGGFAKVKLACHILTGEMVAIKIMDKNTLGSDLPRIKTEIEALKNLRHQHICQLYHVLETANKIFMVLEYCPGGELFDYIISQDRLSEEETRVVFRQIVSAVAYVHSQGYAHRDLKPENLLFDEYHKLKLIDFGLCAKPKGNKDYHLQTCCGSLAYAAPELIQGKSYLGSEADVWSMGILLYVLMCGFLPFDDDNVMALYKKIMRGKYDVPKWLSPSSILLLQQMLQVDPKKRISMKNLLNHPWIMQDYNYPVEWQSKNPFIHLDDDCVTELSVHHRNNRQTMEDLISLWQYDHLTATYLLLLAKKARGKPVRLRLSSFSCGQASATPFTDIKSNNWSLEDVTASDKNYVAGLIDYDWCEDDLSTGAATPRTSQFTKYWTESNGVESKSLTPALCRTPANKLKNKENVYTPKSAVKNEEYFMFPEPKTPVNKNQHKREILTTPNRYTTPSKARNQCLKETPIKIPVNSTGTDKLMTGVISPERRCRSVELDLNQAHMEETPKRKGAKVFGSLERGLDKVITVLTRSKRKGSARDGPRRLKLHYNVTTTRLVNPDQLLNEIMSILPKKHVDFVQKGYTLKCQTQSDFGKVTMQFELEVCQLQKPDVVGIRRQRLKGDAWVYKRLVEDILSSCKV
# Serine/threonine-protein kinase MARK2 (Homo sapiens), sequence (Q7KZI7 whole entry): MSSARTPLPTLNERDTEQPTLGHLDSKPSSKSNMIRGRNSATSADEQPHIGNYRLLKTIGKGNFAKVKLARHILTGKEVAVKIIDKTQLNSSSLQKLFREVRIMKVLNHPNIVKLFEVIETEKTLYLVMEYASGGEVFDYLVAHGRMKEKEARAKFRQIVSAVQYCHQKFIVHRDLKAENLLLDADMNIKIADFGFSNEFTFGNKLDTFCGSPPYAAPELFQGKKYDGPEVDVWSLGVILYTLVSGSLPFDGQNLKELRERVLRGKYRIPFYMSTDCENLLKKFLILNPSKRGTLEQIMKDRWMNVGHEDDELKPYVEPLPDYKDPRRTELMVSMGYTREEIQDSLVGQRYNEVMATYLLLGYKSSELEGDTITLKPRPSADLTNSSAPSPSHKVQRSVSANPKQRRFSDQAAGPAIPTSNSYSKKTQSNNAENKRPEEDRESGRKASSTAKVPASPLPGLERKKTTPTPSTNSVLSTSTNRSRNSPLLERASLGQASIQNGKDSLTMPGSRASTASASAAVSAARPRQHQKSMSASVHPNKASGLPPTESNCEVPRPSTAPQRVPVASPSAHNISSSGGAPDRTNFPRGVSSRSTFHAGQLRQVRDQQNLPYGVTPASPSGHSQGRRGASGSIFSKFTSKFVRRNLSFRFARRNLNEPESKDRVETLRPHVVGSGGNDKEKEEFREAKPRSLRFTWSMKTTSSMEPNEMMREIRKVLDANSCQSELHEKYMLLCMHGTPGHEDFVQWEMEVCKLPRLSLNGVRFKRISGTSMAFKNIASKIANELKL
# MAP/microtubule affinity-regulating kinase 3 (Homo sapiens), sequence (P27448 whole entry, looked up): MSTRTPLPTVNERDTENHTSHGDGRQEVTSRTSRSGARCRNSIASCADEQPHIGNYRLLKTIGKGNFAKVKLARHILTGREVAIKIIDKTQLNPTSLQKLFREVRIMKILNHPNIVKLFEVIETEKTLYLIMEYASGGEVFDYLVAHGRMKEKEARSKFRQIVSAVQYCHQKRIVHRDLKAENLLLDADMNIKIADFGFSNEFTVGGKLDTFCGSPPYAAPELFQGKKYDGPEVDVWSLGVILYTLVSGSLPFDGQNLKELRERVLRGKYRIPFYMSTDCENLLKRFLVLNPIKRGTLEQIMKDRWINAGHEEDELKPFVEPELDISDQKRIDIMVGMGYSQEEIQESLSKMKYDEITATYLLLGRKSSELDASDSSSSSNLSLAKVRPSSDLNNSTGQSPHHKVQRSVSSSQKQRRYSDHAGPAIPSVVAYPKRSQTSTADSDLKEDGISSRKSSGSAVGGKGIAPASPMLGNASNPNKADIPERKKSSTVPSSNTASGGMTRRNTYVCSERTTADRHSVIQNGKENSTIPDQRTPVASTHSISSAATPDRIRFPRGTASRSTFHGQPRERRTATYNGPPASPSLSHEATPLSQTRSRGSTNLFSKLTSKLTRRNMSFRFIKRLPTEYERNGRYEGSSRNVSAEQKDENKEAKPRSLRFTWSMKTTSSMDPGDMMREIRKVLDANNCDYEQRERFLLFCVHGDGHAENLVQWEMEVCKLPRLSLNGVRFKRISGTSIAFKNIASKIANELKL
Compound,inhibition [1],inhibition [2],inhibition [3],inhibition [4],inhibition [5],inhibition [6],inhibition [7],inhibition [8],inhibition [9],inhibition [10],inhibition [11],inhibition [12],inhibition [13],inhibition [14],inhibition [15],inhibition [16],inhibition [17],inhibition [18],inhibition [19],inhibition [20]
COc1cc2ncn(-c3cc(OCc4ccccc4Cl)c(C(N)=O)s3)c2cc1OC,-1.31%,4.65%,-2.81%,-3.53%,-5.38%,-2.78%,2.4%,9.28%,1.85%,9.99%,1.66%,9.04%,2.05%,8.87%,0.61%,7.42%,1.58%,7.9%,0.69%,
CCn1c(-c2nonc2N)nc2c(N3CCCC3)nccc21,-6.15%,4.26%,-1.28%,-1.63%,-0.94%,-1.73%,0.71%,2.75%,1.92%,-0.19%,2.01%,3.21%,0.66%,6.1%,-0.54%,5.25%,-1.08%,1.33%,2.95%,0.8%
CCCN1CCC(Oc2cc(Nc3nc(Nc4cccc(F)c4C(N)=O)c4cc[nH]c4n3)c(OC)cc2Cl)CC1,-2.33%,,-0.08%,-0.66%,10.3%,-0.67%,-1.22%,2.97%,-0.83%,1.93%,-0.13%,2.83%,1.25%,21.2%,1.13%,3.91%,0.85%,0.99%,-0.3%,16.8%
CS(=O)(=O)CCNCc1nc(-c2ccc3ncnc(Nc4ccc(F)c(Cl)c4)c3c2)cs1,0.59%,,1.59%,0.26%,2.16%,1.58%,1.43%,1.33%,1.69%,-1.39%,-0.14%,0.31%,-1.18%,3.48%,10.6%,50.4%,13.4%,55.7%,-0.48%,6.48%
COC(=O)Nc1nc2cc(Oc3ccc(NC(=O)Nc4cccc(C(=O)O)c4)cc3)ccc2[nH]1,-6.21%,,0.64%,0.43%,0.86%,-0.42%,0.32%,3.08%,1.09%,3.98%,-0.3%,1.97%,-0.21%,0.37%,-0.48%,8.3%,0.28%,3.85%,-2.31%,0.01%
CCn1c(-c2nonc2N)nc2c(C#CC(C)(C)O)nc(OC[C@@H](N)c3ccccc3)cc21,,1.63%,-3.81%,-3.91%,-6.12%,-7.91%,0.67%,19.9%,3.1%,28.1%,1.28%,16.9%,0.84%,27.5%,-0.06%,4.44%,0.08%,3.19%,1.17%,-7.69%
Fc1cccc(COc2ccc(Nc3ncnc4cc(-c5ccc[nH]5)sc34)cc2Cl)c1,-2.61%,,-0.38%,-0.64%,0.31%,-0.26%,1.53%,2.14%,-1.42%,-1.25%,1.49%,1.57%,4.24%,5.38%,1%,7.21%,0.75%,3.83%,-1.15%,-2.65%
Nc1nc(-c2ccccn2)c(-c2ccc3ncccc3n2)s1,0.14%,-0.77%,2.05%,2.02%,1.5%,3.66%,3.28%,6.18%,2.5%,8.13%,0.3%,2.26%,3.67%,7.64%,2.16%,5.61%,1%,5.53%,-3.64%,3.99%
COc1ccc2cc(-c3c(-c4ccncc4)nc(-c4ccc([S+](C)[O-])cc4)n3C)ccc2c1 (stereo not drawn),0.5%,5.77%,1%,0.92%,2.16%,2.35%,3.1%,3.73%,2.34%,0.76%,1.4%,1.07%,2.76%,6.5%,2.19%,3.02%,0.53%,0.5%,0.3%,4.63%
CCn1c(-c2nonc2N)nc2cncc(C(=O)N3CC[C@H](N)C3)c21,0.17%,-0.36%,1.77%,1.78%,3.01%,4.01%,4.67%,12.8%,3.75%,4.57%,2.19%,4.51%,14.8%,60.6%,3.74%,9.55%,2.07%,10.8%,1.6%,8.64%
NCc1ccc(-c2nc(-c3ccc(Cl)c(O)c3)c(-c3ccncc3)[nH]2)cc1,3.34%,5.14%,-0.41%,-0.56%,15.5%,30.9%,2.03%,2.6%,0.33%,5.09%,0.06%,2.57%,0.75%,-1.02%,-2.18%,6.58%,1.14%,4.8%,-0.38%,1.16%
CC1=C(C(=O)Nc2ccc3[nH]ncc3c2)C(c2ccc(Cl)c(Cl)c2)CC(=O)N1 (stereo not drawn),,0.32%,0.89%,-0.26%,2.5%,1.83%,0.33%,5.92%,2.97%,9.26%,-0.78%,3.04%,-0.28%,5.33%,2.25%,5.99%,0.25%,1.48%,-0.78%,-1.58%
COc1cc(C)c(NC(=O)CN(C)C)cc1Nc1nc(Nc2cccc(F)c2C(N)=O)c2cc[nH]c2n1,1.99%,,0.89%,0.73%,3.1%,3.56%,-0.37%,1.38%,-0.27%,0.73%,-0.67%,0.75%,2.85%,18.1%,1.46%,0.39%,0.92%,1.25%,-2%,35%
COc1ccc(-c2nn3ncccc3c2-c2ccnc(Nc3ccc(Cl)c(C(F)(F)F)c3)n2)cc1,1.74%,,1.23%,0.64%,4.41%,17.4%,2.21%,2.97%,-0.96%,6.57%,0.48%,0.08%,0.2%,4.8%,-1.04%,5.69%,1.9%,2.43%,-0.27%,2.18%
CCN1CCC(CC(=O)Nc2n[nH]c3nc(-c4cccs4)c(Br)cc23)CC1,0.63%,0.11%,-2.22%,-2.04%,-2.21%,-2.44%,-2.56%,-1.05%,1%,-0.75%,0.08%,0.81%,-1.63%,0.98%,42%,76.6%,2.95%,28.2%,0.07%,1.46%
CC(C)=Cc1cccc2c1/C(=N/Nc1ccc(S(N)(=O)=O)cc1)C(=O)N2,0.25%,,3.53%,3.71%,7.64%,7.15%,2.11%,24.8%,2.08%,20.6%,1.89%,20%,0.98%,25.6%,0.23%,7.18%,1.9%,4.65%,1.87%,10.2%
Fc1cccc(COc2ccc(Nc3ncnc4sc(-c5cccs5)cc34)cc2Cl)c1,-1.25%,2.62%,-2.05%,-2.63%,-4.76%,-5.22%,0.88%,2.73%,0.02%,3.4%,0.59%,1.48%,2.25%,3.16%,2.11%,5.61%,1.36%,5.08%,1.15%,-9.5%
CS(=O)(=O)Nc1ccc(N/C=C2\C(=O)Nc3ccccc32)cc1,-2.55%,-4.45%,-1.85%,-1.69%,-2.11%,-2.88%,3.85%,23.8%,0.83%,16.1%,3.29%,18.9%,-1.64%,20.9%,-0.49%,-0.33%,0.01%,5.59%,2.67%,-2.55%
NS(=O)(=O)c1cccc(-c2ccc3c(NC(=O)C4CC4)n[nH]c3c2)c1,0.34%,,-1.6%,-1.12%,2.07%,2.74%,0.18%,4.41%,2.87%,3.86%,1.62%,6.55%,0.79%,3.48%,-0.26%,7.26%,-1.27%,1.02%,0.51%,3.03%
Cc1nn(C)c2cc(N(C)c3ccnc(Nc4cccc(S(N)(=O)=O)c4)n3)ccc12,0.57%,0.12%,3.83%,3.29%,8.73%,11%,3.07%,4.05%,0.92%,-2.37%,1.36%,0.82%,4.84%,5%,1.93%,6.83%,2.38%,7.27%,-0.09%,8.09%
Cc1ccc(C(=O)NC2CCCCC2)cc1-c1ccc(C(=O)NCC2CC2)cc1,3.45%,,0.37%,0.95%,1.78%,4.53%,1.97%,0.65%,3.7%,2.82%,1.51%,1.5%,1.92%,2.41%,1.78%,2.58%,0.32%,-0.44%,0.34%,5.32%
